Pf Dd2 growth: inhibitors of Plasmodium falciparum Dd2 growth | Potency, µM (highest dose often 28.9 µM), usual class: inhibitors | AID 1347417 | 120,000 tested, 4.3% active | P. falciparum Dd2 growth, SYBR Green, 72 h; active means well fitted inhibition curve with a large enough effect; further: nearly all actives have a fitted effect of over 65% in size
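Infected erythrocytes (Dd2, 0.3% parasitemia, 2.5% hematocrit final) are added to compound in RPMI-1640/Albumax II medium, grown 72 h at 37C in low oxygen, then lysed with saponin/Triton-X containing SYBR Green and read by fluorescence.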
Hits are given with their value; i = inactive; [ ] = dose if it differs, or a comment. The sample as a whole holds a higher share of hits than the screen did.

SMILES	Pf Dd2 growth
COc1nccnc1NC1CCN(C(=O)c2ccc3[nH]ccc3c2)CC1	i[5.79 µM]
COc1ccc(C(=O)N2CCCn3ccnc3C2c2cnn(C)c2)cn1 (stereo not given)	i
Cc1oc(-c2cccc(C(F)(F)F)c2)nc1CN1CCCC(CO)C1 (stereo not given)	11µM
O=C(Nc1ccccc1)[C@H]1O[C@H](CCN2CCN(c3ccccn3)CC2)CC[C@@H]1O	i
C=CCNc1nc(C2CC2)nc2c1CCN(C(=O)c1cscn1)CC2	i
C=CCN(C)C(=O)CC1COc2ccc(C(=O)N(C)C)cc2N1C (stereo not given)	i
Cc1cc(Br)ccc1NC(=O)c1c(C)oc2ncnc(N3CCCCC3)c12	i
COc1ccc(C(=O)NC[C@@H]2C=C(C)[C@H](CC(=O)N3CCOCC3)C[C@H]2C(C)C)cc1	i
CCOc1ccccc1CNC(=O)C(C)C1CCOCC1 (stereo not given)	i
CCn1cc(S(=O)(=O)c2ccc(C)cc2C)c(=O)c2cc(F)c(N3CCCC3)cc21	11µM
CCOc1ccc(NC(=O)c2c(NC(=O)c3cccc(C)c3)sc3c2CCC3)cc1	i
O=C(Nc1cc(F)cc(F)c1)c1cnc(-c2ccc(F)cc2)nc1-c1ccncc1	10µM
Cc1nc(-c2c3n(c(=O)n(CC(=O)Nc4cccc(F)c4)c2=O)CCCC3)no1	i
Cc1ccc(NC(=O)C2CCN(S(=O)(=O)c3cccc4nsnc34)CC2)cc1	i
Cc1cccc(N2CCN(c3nc4ccccc4c4nc(-c5cccnc5)nn34)CC2)c1C	i
COc1cccc(C(=O)NC(c2ccc(Cl)cc2)c2cc(Cl)c3cccnc3c2O)c1 (stereo not given)	3.16µM
CCc1nc(C)ccc1OCC(=O)NCC1COc2cc(OC)ccc2C1 (stereo not given)	i
N[C@H]1CN(S(=O)(=O)c2ccc(OC(F)F)cc2)C[C@@H]1C1CC1	5.62µM
Cc1cc(Nc2cccc(C(F)(F)F)c2)nc2ccc(NC(=O)c3cccnc3)cc12	3.5µM
O=C(O)c1ccc(CN2CCC[C@H]2c2nc(-c3ccc(-c4cncnc4)nc3)no2)cc1	i
COC(=O)C1=C(C)N=C2SC=C(CC(=O)Nc3cc(C)cc(C)c3)N2C1c1ccccc1OC (stereo not given)	7.1µM
Cc1nnc(-c2cc(-c3cccc(CO)c3)ccn2)n1C1CCCCC1	i
O=C(c1cccc(F)c1)N1CCC(n2cc(-c3nc(-c4ccccc4)no3)nn2)CC1	i
COc1ccc(CC(=O)N[C@H]2CCOC[C@H]2C2CCOCC2)c(OC)c1	i
C=CCNC(=O)N1CC[C@H]2CC(=O)N(CCN3CCNC3=O)CC[C@H]2C1	i
SMILES	Pf Dd2 growth
CN(C)S(=O)(=O)N1CCC(N2C(=O)C3(CCCCC3)C2c2ccccc2)CC1 (stereo not given)	i
COc1ccc(-c2cn3c(n2)sc2cc(C(=O)NC4CCCCC4)ccc23)cc1	i
CC(C(N)=O)N1CCC2(CC1)C(=O)N(C)c1ccccc12 (stereo not given)	i
COCCCNc1ncnc2c1CN(C1CCNC1)C(=O)CN2C (stereo not given)	i
COc1ccc(NC(=O)c2sc3nc4c(c(-c5ccc(OC)cc5)c3c2N)C(=O)CC(C)(C)C4)cc1	1µM
CCc1ccc2nc(N3CCN(C(=O)c4ccco4)CC3)sc2c1	i
Cc1nc(C2CC(NC(=O)Cn3cc(Cl)c(C)n3)C2)cc(=O)[nH]1 (stereo not given)	i
Cn1cc(CN2CCNc3cc(Nc4ccccc4)ncc3C2)cn1	i
CN(Cc1nccn1Cc1ccccc1)C(=O)c1cccc(-n2cnnc2)c1	i
Cc1oc2ccn(Cc3cccc(F)c3)c(=O)c2c1C(=O)NCc1ccccc1	i
N[C@H](C(=O)N1CCC2(CC1)Nc1ccccc1NC2=O)c1ccccc1	i
O=C(NCCC1CCN(C(=O)Nc2cc(F)ccc2F)CC1)c1ccc2nc[nH]c2c1	i
COc1ccc(NC(=O)C2=C(C)Nc3ncnn3C2c2ccccn2)cc1 (stereo not given)	i
COC(=O)CNC(=O)NCCc1ncc(C)n1C1CCCC1	i
Cc1ccc(S(=O)(=O)N2C[C@@H](C(N)=O)[C@H](C3CCN(C)CC3)C2)cc1Cl	i
CN1CCCCCCN(Cc2cccnc2)[C@H]2CCC[C@H]2C1=O	i
CC1=C[C@@H](CO)[C@H](C(C)C)C[C@H]1CC(=O)N1CCN(CCO)CC1	i
O=C(NC1CC1)c1cc2cccnn2n1	i
COc1ccc2[nH]c(C[C@@H]3C[C@@H](C(C)C)[C@H](CNC4CCN(C(C)=O)CC4)C=C3C)nc2n1	i
O=C(CCC1CCN(C(=O)c2ccccc2Cl)CC1)NC1CCS(=O)(=O)C1 (stereo not given)	i
CCCCN1C(=O)[C@@H]2C[C@@H](O)CN2C2(CN(C3CCC(F)(F)CC3)C2)C1=O	i
CS(=O)(=O)c1ccc(CN2CC[C@@H](c3ccc4ccccc4c3)[C@H](O)C2)cc1	i
C=Cc1ccc(CSc2nc(-c3ccc(C)cc3)nc3c2Cc2c(CO)cnc(C)c2O3)cc1	2.8µM
CCc1nc2c(c(-c3ccc(Cl)cc3)n1)CN(Cc1ccsc1)CC2	5µM
CCn1nccc1C(=O)Nc1cccc(-c2nnc3n2CCCC3)c1	8.9µM
SMILES	Pf Dd2 growth
O=C(C1CCCO1)N1CCCC(c2ccccc2)(c2ccccc2)C1 (stereo not given)	i
COc1ccc(C(C)NC(=O)CN2C(=O)NC3(CCC(C)CC3)C2=O)cc1 (stereo not given)	i
CNC(=O)[C@@H]1CN(C(=O)c2ccoc2)C[C@H]1COC	i
COc1ccc(CN2CCC3(C2)C(=O)N(c2ccccc2)c2ccccc23)cc1 (stereo not given)	8.91µM
Cc1ccc(-c2nnc3ccc(NC(C)C)nn23)nc1	i
Fc1ccc(Cn2ccnc2-c2ccccn2)c(Cl)c1	i
CC(=O)N1C[C@@H](C(=O)NCCc2ccc(Cl)cc2)[C@H](c2nc(C)no2)C1	i
COc1ccc(-c2c(C)c3ccc(O)c(CN4CCC(C)CC4)c3oc2=O)cc1OC	10µM
Oc1ccccc1-c1cc(-c2cccnc2)c2cncn2c1	0.355µM
Cn1c(=O)c2c(-c3ccc(Cl)cc3)n(Cc3ccc(Cl)cc3)cc2n(C)c1=O	11µM
COCC(=O)N1CC[C@@H](CC(=O)O)[C@@H](CCN2CCN(c3ccccc3OC)CC2)C1	i
O=C1NC2(CCN(Cc3ccc(C(F)(F)F)cc3)C2)Oc2ccccc21 (stereo not given)	i
CCOC(=O)c1c(C)oc2nc(C)nc(N(C)Cc3ccccc3)c12	12.6µM
COc1ccc(C(=O)N[C@@H]2CCC[C@@H]2C(=O)N2CCOCC2)cc1	i
CCc1nc2c(c(-c3ccc(Cl)cc3)n1)CN(C(=O)c1ccc(F)cc1)CC2	i
CCOc1ccc(C(=O)Nc2ccc(NC(=O)c3ccccc3)cc2)cc1Br	i
Cc1cccc(C)c1NC(=O)c1ccc2c(c1)nnn2C1CCCC1	i
CCCS(=O)(=O)N1CCc2nc(N3CCc4ccccc4C3)[nH]c(=O)c2CC1	i[5.79 µM]
CCS(=O)(=O)N1CC(n2cc(C(=O)NCC3CC3)nn2)C1	i
Cn1ccnc1CNC(=O)C[C@@H]1C[C@H]2O[C@H](CNCc3cnccc3Cl)[C@@H](O)[C@H]2O1	i

Screens: PubChem, National Center for Advancing Translational Sciences (NCATS)
